Measurements as given in the supplement of paper PMC11732987, “Enantioselective OTUD7B fragment discovery through chemoproteomics screening and high-throughput optimisation” (Communications Chemistry, 2025).

What was measured:
Test in all cases: log2 ratio of Biotin-Ahx-Ub-VS probe labelling (fragment/DMSO); higher = less target engagement (more negative = stronger competition), active = hit call of the paper (q ≤ 0.05, log2 ratio ≤ -1)
Conditions in all cases: compound concentration: 200 uM; treatment time: 3 h
USP19 = biological target: T1, USP19 (UniProt O94966)
T1 sequence (whole entry): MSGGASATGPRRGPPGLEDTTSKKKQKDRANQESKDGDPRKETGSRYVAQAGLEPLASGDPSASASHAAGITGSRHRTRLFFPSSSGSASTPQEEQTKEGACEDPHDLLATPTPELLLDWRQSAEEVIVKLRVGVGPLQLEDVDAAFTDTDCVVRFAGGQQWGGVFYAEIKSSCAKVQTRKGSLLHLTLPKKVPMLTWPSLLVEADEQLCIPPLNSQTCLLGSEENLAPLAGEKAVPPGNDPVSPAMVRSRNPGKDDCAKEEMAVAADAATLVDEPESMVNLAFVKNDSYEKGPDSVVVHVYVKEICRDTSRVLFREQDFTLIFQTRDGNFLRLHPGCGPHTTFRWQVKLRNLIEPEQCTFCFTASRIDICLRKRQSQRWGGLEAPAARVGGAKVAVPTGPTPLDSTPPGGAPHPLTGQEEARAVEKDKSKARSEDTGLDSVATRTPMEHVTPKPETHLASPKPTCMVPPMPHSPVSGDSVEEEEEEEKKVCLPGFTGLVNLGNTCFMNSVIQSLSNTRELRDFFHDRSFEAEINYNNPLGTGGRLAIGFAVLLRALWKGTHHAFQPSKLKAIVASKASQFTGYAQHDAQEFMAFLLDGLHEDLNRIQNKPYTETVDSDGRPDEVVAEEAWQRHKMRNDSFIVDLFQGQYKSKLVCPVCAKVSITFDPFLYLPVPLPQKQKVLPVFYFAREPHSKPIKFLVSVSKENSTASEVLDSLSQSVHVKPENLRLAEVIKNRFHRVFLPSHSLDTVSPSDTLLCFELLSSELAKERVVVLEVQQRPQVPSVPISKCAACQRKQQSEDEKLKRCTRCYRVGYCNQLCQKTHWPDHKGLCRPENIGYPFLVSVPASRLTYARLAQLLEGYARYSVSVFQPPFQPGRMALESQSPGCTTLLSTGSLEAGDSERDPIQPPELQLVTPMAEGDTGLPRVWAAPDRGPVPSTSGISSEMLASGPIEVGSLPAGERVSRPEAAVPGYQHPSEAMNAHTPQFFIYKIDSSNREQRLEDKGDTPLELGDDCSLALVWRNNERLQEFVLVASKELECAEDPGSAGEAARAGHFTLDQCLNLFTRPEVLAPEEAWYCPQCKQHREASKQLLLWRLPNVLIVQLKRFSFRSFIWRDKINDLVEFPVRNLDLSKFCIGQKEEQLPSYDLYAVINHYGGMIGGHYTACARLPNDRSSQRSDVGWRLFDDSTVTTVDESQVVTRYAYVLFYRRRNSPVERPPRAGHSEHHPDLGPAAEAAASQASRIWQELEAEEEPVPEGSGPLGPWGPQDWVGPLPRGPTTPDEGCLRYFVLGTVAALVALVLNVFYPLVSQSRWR
In short: (§1)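 Average log2 ratios of fragment over vehicle were obtained by unpaired t-test from global-median-normalised Spectronaut label-free quantities. Proteins with ≥2 unique peptides were included. HEK293T lysate (495 µg per sample) was treated in triplicate with fragment at 200 µM or vehicle for 3 h, then with Biotin-Ahx-Ub-VS at 0.5 µM final for 1 h, and labelled DUBs were NeutrAvidin-enriched and run by diaPASEF LC-MS/MS.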

USP24 = USP24 (UniProt Q9UPU5)
Sequence of USP24 (Q9UPU5 whole entry): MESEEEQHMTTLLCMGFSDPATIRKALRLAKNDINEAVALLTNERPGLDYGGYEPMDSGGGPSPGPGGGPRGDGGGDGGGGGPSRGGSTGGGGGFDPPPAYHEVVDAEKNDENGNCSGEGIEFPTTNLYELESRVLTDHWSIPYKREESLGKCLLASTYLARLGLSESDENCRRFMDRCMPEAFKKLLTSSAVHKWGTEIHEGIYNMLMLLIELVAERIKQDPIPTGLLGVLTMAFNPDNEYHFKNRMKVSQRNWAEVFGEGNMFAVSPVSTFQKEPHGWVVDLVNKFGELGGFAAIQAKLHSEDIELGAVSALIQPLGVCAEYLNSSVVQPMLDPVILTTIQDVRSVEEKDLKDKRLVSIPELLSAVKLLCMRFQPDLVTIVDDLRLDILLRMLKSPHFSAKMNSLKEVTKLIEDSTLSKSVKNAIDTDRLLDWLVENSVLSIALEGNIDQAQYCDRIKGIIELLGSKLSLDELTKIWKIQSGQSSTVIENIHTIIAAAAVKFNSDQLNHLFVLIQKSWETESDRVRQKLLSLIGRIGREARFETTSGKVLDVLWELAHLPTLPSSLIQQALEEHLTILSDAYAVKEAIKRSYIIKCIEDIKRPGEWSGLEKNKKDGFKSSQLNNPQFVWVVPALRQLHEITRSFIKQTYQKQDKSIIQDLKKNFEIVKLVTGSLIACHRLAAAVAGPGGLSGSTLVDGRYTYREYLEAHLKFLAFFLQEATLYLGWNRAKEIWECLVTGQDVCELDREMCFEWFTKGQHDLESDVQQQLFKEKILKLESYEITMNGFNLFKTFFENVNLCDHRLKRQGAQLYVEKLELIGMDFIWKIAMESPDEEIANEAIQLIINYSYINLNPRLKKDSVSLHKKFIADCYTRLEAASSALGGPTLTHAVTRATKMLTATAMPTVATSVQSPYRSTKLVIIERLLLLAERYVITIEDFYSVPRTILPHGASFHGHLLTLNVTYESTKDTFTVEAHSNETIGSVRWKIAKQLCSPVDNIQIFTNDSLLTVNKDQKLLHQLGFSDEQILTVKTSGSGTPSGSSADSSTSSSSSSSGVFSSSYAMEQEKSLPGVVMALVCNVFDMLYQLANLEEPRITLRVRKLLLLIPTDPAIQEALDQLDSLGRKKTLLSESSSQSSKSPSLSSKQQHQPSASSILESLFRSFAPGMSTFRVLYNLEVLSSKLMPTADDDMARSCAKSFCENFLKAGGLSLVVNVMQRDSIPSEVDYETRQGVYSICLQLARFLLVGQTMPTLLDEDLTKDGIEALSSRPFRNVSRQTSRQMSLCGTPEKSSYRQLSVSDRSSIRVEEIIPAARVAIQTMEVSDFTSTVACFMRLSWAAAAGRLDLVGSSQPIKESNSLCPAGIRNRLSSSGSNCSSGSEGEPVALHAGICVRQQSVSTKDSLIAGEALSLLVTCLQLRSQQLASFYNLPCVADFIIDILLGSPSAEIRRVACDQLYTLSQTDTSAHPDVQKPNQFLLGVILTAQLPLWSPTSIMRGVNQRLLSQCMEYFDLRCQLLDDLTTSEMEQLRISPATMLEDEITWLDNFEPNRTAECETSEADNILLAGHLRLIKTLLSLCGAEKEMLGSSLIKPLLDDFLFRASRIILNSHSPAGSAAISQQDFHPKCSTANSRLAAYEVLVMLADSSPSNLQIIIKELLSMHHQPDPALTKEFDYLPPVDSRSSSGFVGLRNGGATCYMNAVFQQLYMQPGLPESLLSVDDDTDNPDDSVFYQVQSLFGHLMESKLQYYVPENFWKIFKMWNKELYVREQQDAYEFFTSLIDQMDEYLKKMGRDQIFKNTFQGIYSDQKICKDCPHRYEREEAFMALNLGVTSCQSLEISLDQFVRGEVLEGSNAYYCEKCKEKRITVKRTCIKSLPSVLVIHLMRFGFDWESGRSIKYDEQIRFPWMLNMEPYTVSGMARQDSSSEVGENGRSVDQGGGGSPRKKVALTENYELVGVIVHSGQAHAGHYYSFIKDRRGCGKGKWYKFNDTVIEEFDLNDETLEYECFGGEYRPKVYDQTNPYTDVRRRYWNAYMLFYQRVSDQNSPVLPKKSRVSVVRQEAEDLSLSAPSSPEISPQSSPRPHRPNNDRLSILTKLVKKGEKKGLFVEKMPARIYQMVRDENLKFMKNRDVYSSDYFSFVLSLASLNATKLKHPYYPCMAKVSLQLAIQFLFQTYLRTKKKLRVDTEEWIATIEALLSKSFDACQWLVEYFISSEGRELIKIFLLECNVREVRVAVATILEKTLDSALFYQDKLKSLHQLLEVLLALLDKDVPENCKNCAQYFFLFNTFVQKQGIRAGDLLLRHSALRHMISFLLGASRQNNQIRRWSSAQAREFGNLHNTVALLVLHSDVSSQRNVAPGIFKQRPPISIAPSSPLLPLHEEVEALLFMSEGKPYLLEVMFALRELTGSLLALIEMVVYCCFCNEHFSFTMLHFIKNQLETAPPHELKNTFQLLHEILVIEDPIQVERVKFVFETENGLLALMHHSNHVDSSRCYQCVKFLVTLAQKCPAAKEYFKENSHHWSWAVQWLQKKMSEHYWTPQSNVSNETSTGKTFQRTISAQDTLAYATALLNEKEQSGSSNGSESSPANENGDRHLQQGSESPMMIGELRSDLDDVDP
In short: as §1

USP25 = biological target: T2, USP25 (UniProt Q9UHP3)
T2 sequence (whole entry): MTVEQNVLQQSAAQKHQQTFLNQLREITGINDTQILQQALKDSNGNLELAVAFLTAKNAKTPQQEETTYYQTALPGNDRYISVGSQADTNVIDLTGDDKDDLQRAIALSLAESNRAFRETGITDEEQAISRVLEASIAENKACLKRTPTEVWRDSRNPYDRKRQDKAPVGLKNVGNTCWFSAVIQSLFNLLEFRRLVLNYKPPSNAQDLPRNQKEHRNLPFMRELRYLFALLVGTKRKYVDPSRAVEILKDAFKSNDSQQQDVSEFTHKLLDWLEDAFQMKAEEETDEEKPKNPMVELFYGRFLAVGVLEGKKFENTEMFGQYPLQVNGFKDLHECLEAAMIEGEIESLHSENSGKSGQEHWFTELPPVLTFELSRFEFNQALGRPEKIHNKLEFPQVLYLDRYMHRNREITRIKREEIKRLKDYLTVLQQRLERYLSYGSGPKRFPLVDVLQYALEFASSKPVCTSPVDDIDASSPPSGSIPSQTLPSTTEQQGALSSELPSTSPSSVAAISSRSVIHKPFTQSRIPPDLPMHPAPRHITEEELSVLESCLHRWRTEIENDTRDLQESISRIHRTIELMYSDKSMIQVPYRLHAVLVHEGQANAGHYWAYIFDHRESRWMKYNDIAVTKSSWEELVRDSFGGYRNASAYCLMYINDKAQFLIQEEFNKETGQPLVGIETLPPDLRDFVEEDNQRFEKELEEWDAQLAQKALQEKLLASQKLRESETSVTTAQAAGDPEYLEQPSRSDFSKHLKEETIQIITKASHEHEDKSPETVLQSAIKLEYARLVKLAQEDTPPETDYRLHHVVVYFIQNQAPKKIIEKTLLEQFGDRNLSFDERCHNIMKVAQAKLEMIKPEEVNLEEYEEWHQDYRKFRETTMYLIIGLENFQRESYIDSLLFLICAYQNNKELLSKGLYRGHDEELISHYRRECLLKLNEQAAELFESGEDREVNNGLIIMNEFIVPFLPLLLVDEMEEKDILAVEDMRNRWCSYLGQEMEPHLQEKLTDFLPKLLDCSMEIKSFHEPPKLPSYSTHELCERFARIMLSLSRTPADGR
In short: as §1

USP28 = biological target: T3, USP28 (UniProt Q96RU2)
T3 sequence (whole entry): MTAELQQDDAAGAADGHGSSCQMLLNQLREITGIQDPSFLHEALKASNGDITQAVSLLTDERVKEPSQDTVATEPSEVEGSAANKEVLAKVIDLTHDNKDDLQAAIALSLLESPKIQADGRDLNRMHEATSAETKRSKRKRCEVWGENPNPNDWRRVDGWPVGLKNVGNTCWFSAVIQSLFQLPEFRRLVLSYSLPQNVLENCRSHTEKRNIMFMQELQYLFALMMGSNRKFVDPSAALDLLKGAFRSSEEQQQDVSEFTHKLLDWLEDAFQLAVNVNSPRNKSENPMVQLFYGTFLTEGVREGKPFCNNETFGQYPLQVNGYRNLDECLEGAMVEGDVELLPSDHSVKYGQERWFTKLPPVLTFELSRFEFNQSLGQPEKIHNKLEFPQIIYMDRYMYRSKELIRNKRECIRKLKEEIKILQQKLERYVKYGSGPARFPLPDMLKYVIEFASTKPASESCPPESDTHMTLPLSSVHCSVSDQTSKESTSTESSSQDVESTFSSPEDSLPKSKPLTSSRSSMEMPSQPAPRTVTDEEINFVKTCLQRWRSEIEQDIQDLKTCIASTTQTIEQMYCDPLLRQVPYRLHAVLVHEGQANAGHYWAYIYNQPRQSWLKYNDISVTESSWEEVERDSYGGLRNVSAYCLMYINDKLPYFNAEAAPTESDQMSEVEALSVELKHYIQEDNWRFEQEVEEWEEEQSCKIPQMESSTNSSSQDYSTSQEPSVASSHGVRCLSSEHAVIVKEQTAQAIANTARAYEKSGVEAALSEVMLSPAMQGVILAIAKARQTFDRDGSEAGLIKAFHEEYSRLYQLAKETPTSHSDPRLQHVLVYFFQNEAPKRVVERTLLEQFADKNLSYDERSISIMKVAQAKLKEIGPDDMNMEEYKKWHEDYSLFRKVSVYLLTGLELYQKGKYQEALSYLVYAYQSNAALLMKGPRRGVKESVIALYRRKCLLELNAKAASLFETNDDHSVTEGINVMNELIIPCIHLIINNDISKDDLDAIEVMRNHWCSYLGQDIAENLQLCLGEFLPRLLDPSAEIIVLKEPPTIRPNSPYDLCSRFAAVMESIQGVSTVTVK
In short: as §1

Measured: log2 ratio of Biotin-Ahx-Ub-VS probe labelling

O=C(CN1CCN(C(=O)CCl)CC1)Nc1cccc(F)c1
inactive: USP19 -0.265 | USP24 -0.335 | USP25 -0.473 | USP28 -0.428
